# Compound activity: PubChem, National Center for Advancing Translational Sciences (NCATS)
# TDP1 cell CPT = qHTS for Inhibitors of human tyrosyl-DNA phosphodiesterase 1 (TDP1): qHTS in cells in presence of CPT; chicken DT40 Tdp1-/-;hTDP1 cells + 20 nM CPT, ATP luminescence, 48 h; Potency, µM (titrated, usually from 46.2 µM), without a hit: top-dose activity change, negative = growth inhibition, most hits filed as inhibitors; 420,000 tested, 12% active; AID 686979, 2013; note: nearly all actives have a fitted effect of over 55% in size
#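 Chicken DT40 Tdp1-/- cells stably complemented with human TDP1 were seeded at 400 cells/well in medium containing 20 nM camptothecin, exposed to pin-transferred compounds, and grown at 37 °C for at least 48 hr. Viability was read as ATP luminescence.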
# TDP1 inh = qHTS Assay for Inhibitors of Tyrosyl-DNA Phosphodiesterase (TDP1) | Tyrosyl-DNA phosphodiesterase 1 (Homo sapiens), Q9NUW8 | recombinant TDP1, AlphaScreen DNA substrate cleavage | Potency, µM (series often up to 130 µM), for inactives: at the highest dose activity change, negative = inhibition, most hits filed as inhibitors | 350,000 tested, 0.28% active; note: nearly all actives have a fitted effect of over 40% in size
#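 E. coli-derived human Tdp1, 1 nM final. Cpd preinc 15 min RT; substrate 15 nM final, 5 min RT; AS bead mix 10 ug/ml final, 10 min RT. Signal loss = tyrosine-FITC cleavage. No-enzyme wells = max signal.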
# RORg inh = qHTS for inhibitors of ROR gamma transcriptional activity; Nuclear receptor ROR-gamma (Mus musculus), P51450; Drosophila S2 Gal4-RORgamma UAS-luciferase reporter, 20 h; Potency, µM (highest dose often 53.6 µM), without a hit: top-dose activity change, negative = inhibition, most hits filed as inhibitors; 310,000 tested, 5.4% active; note: nearly all actives have a fitted effect of over 60% in size
# Target sequence (P51450 whole entry, looked up, the tested form may be a part): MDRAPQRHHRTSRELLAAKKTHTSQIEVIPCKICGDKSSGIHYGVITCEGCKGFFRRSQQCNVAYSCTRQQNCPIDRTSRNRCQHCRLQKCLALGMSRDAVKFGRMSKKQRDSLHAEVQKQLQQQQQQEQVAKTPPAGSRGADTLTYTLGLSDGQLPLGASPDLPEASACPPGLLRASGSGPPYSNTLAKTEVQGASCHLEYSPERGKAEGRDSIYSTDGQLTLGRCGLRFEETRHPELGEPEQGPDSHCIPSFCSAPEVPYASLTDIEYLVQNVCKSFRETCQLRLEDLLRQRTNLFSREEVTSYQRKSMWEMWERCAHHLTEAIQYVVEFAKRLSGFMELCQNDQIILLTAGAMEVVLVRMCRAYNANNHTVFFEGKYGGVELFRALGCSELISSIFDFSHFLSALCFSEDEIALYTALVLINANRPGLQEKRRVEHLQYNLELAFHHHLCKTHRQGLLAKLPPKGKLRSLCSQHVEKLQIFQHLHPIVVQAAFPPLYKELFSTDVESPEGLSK
#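 ROR gamma transcriptional activity was tracked as Gal4-UAS luciferase output in stably transfected Drosophila Schneider cells, with compound added 1 hr before 700 uM copper sulfate induction and a 20 hr ambient-temperature incubation.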
# Gal4-VP16 FLuc = VP16 counterscreen qHTS for inhibitors of ROR gamma transcriptional activity; 310,000 tested, 3.5% active; Potency, µM (top dose mostly 53.6 µM), inactives show at the highest dose activity, negative = inhibition, actives largely listed as inhibitors; Drosophila S2 Gal4-VP16 UAS-luciferase, luminescence, 20 h;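 note: Gal4-VP16 expression switched on by copper sulfate through the metallothionein promoter; nearly all actives have a fitted effect of over 50% in size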
# DT40 TDP1 no CPT = qHTS for Inhibitors of human tyrosyl-DNA phosphodiesterase 1 (TDP1): qHTS in cells in absence of CPT; DT40 Tdp1-/- hTDP1 cells, no CPT, ATP luminescence, 48 h; Potency, µM (top dose mostly 46.2 µM), for inactives: at the top dose activity change, negative = growth inhibition, actives largely listed as inhibitors; 420,000 tested, 15% active; note: nearly all actives have a fitted effect of over 55% in size
#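 Camptothecin absent (DMSO only). Human TDP1-complemented DT40 knockout cells, 400 cells/well, 37 °C for minimum 48 hr; ATP measured via CellTiter-Glo, 30 min dark incubation, luminescence.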
# Numbers without * were called inactive; ? = inconclusive; · = not tested or not shown; [ ] = dose if it differs, or a comment. In the library only some 19% were active in any assay of this set; here they are far more common. Calls come from the whole dose curve; as a rule, active = well fitted curve in the direction sought with a large enough effect; inconclusive = small, poorly fitted or top-dose-only effect, or another doubt; inactive = no such curve, though single readings can be large; an effect the other way counts as inactive or inconclusive. % is set by controls: 0 for no effect and ±100 for the full control effect; potency is the fitted concentration of half-maximal effect.
SMILES,TDP1 cell CPT,TDP1 inh,RORg inh,Gal4-VP16 FLuc,DT40 TDP1 no CPT
CCNc1nc(NC(C)C)nc(N(C#N)CCOc2ccc(Cl)cc2Cl)n1,?,1.1%,26.0%,?,?
CCN1C(=O)[C@H]2[C@@H](c3ccc(-c4ccc(C(C)=O)cc4)cc3)N[C@@](C)(C(=O)OC)[C@H]2C1=O,?,1.5%,·,·,-24.4%
COc1ccc(NC(=O)COc2ccc(/C=N/O)cc2OC)cc1,?,4.6%,?,?,11.6µM*
CCOC(=O)c1c(NC(=O)C(C)Sc2cccc[n+]2[O-])sc2c1CCN(Cc1ccccc1)C2 (stereo not given),?,2.7%,-1.5%,-14.4%,16.4µM*
O=C(Nc1ccccc1)c1sc2cc(C(F)(F)F)cnc2c1-c1cccs1,13µM*,0.0%,36.4%,17.0%,11.6µM*
Cc1c(O)cc2c(c1O)C(=O)CC(c1ccccc1)O2 (stereo not given),5.8µM*,·,0.9%,-7.7%,5.8µM*
O=C(NNC(=O)c1ccccc1Br)c1ccc(Cl)c(Cl)c1,-2.7%,0.0%,-26.4%,-4.3%,-10.7%
C[C@H](NC(=O)c1ncn2c1C(=O)N[C@@H](C)C2)c1ccccc1,-19.3%,·,·,·,?
O=[N+]([O-])c1ccc2nc(-c3ccc(Cl)cc3)[nH]c2c1,?,5.1%,16.0%,?,16.4µM*
O=C(Nc1ccnc(-c2ccncc2)n1)c1ccc(F)cc1,-3.6%,6.0%,-9.6%,-9.9%,-15.9%
O=C(CSc1ccc2nnc(-c3ccccc3)n2n1)NCc1ccco1,-5.9%,?,?,-5.3%,-14.2%
Cc1cc2ccccc2n1-c1ccc(C(=O)N2CCCCC2)s1,?,0.0%,·,·,?
COc1ccc(C)c2sc(N3CCN(C(=O)c4cccc(F)c4)CC3)nc12,-17.5%,7.8%,·,·,-25.2%
O=C(C1=C[C@@H](C2CCCCC2)C[C@@H](OCc2ccc(CO)cc2)O1)N1CCN(Cc2ccc3c(c2)OCO3)CC1,?,6.4%,11.8%,-22.6%,16.4µM*
CCC1CC2(C)NC(=O)c3c(sc4c3CC(C)(C)OC4)N2C1=O (stereo not given),?,-10.0%,12.2%,-2.7%,20.6µM*
NC(=O)C1CCN(c2ccc(S(=O)(=O)N3CCC(Cc4ccccc4)CC3)cn2)CC1,?,2.6%,-13.1%,0.6%,13µM*
O=C(CNS(=O)(=O)c1c(F)cc(F)cc1Br)OCC(=O)N1CCCC1=O,-2.7%,1.1%,·,·,-9.0%
CC(=O)Nc1ccc(C(=O)N/N=C/c2ccccc2OC(=O)c2ccc(Cl)cc2)cc1,9.2µM*,7.0%,?,-8.5%,10.3µM*
COC(=O)c1ccc2nc(-c3cccc(Br)c3)c(Cc3ccccc3)n2c1,?,·,·,·,23.1µM*
COc1ccc(Cl)cc1NC(=O)CN(C)S(=O)(=O)c1cccs1,-5.6%,3.7%,-3.7%,8.9%,-14.0%
O=C(/C=C/c1ccccc1)COC(=O)c1ccccc1,?,·,·,·,9.2µM*
Cn1cc(-c2csc(C(O)(c3ccccc3)C(F)(F)F)n2)cn1 (stereo not given),-2.9%,·,·,·,?
COc1ccc(NC(=S)NNC(=S)Nc2cccc(C(F)(F)F)c2)cc1,5.8µM*,10.3%,-1.0%,-7.0%,6.51µM*
Cc1noc(C)c1S(=O)(=O)Nc1ccc(C(=O)Nc2ccc(C(C)C)cc2)cc1,11.6µM*,4.7%,·,·,9.2µM*
Nc1nc(CSC(=S)N2CCCCC2)nc(Nc2ccccc2)n1,?,0.0%,?,-15.1%,?
SMILES,TDP1 cell CPT,TDP1 inh,RORg inh,Gal4-VP16 FLuc,DT40 TDP1 no CPT
COc1cc(NCCCCC(C)N)c2nccc(C)c2c1 (stereo not given),5.8µM*,·,·,·,3.66µM*
N/C(=N\c1nc2c(c(=O)[nH]1)CCCC2)Nc1ccccc1Sc1ccccc1,11.2µM*,2.2%,?,11.2%,20µM*
COc1cccc(CCNC(=O)c2cnc3sc(N4CCCC4)nn3c2=O)c1,14.6µM*,-5.9%,·,·,16.4µM*
S=C(Nc1cccnc1)NC1CCCC1,-13.1%,5.3%,1.3%,-8.3%,-27.0%
CCN(C(=O)C1CCN(c2nc(-c3ccc(OC)cc3)no2)CC1)c1ccccc1,?,·,26.8%,0.3%,?
O=C(O)CC(C(=O)O)c1ccc(OCCCCOc2ccc(C(CC(=O)O)C(=O)O)cc2)cc1 (stereo not given),1.5%,28.2µM*,0.1%,7.7%,30.1%
CCOc1ccc(-c2n[nH]c(C)c2-c2ccccc2OC)c(O)c1,13µM*,-4.0%,2µM*,?,?
CNNC(=S)Nc1cccc(C(F)(F)F)c1,1.1%,6.3%,-32.3%,26.9%,0.7%
Cc1ccn2c(NC3CCCC3)c(-c3ccncc3)nc2c1,?,3.4%,-22.1%,7.6%,?
O=C1c2ccccc2C(=Nc2ccccc2)C1c1cccc(Br)c1 (stereo not given),10.3µM*,8.3%,-17.5%,-9.9%,?
COC(=O)c1ccc(Oc2nc3c(c(=O)n(C)c(=O)n3C)n2Cc2ccc(Cl)c(Cl)c2)cc1,3.6%,2.2%[12.3 µM],·,·,-4.8%
CC(C)(C)c1cc(C(=O)N/N=C/c2ccc(F)cc2)n(-c2ccccc2)n1,18.4µM*,2.6%,53.9%,13.5%[0.365 µM],23.1µM*
O=c1c2cc([N+](=O)[O-])cc([N+](=O)[O-])c2[nH]n1-c1ccccc1,?,·,-10.1%,-15.8%,?
CSc1ccc(OCC(=O)Nc2ccc(N3CCOCC3)c(Cl)c2)cc1,?,3.5%,·,·,?
CCOc1ccccc1NC(=O)CSc1nc2cc(O)ccc2c(=O)n1-c1ccc(OC)c(OC)c1,18.4µM*,·,-1.0%,-7.7%,?
O=C(/C=C/c1ccco1)NCCc1ccccc1,5.1%,-5.3%,-6.9%,-4.0%,-26.9%
COc1ccc(OC)c(S(=O)(=O)N(C)CC(=O)N2CCN(c3ccc(F)cc3)CC2)c1,-24.6%,4.1%,-6.9%,11.8%,-21.3%
COc1c(C)cccc1C(=O)Nc1ccc(N2CCN(C(=O)c3ccccc3C)CC2)cc1,16.4µM*,7.2%,?,?,14.6µM*
Cc1ccc(C(O)c2ncc(-c3ccc(C(F)(F)F)cc3)[nH]2)cc1F (stereo not given),?,·,·,·,20.6µM*
COc1cccc(CN(C)C(=O)C2CCCN(C(=O)c3ccc(Cl)cc3)C2)c1 (stereo not given),20.6µM*,·,·,·,?
O=C(COC(=O)c1ccc(NS(=O)(=O)c2cccs2)cc1O)Nc1nc2ccccc2s1,5.1%,8.1%,30.0%,5.1%,-1.7%
